“And” between values parts separate entries of the source, which are not always exact repeats. Equal entries are not always repeated. Results filed as inconclusive are left out. A structure can be active in one record and inactive in another. The source made the active and inactive calls. Unless noted, calls follow the shape of the dose curve; as a rule, active = well fitted curve in the direction sought with a large enough effect in the repeat runs; inconclusive = weak or mixed curves; inactive = no such curve, though single readings can be large; an effect the other way counts as inactive or inconclusive.
How the values were obtained:
[1] = qHTS assay to identify small molecule antagonists of the estrogen related receptor (ERR) signaling pathway from Tox21 library - cell viability counter screen (AID 1224834); also: nearly all actives have a fitted effect of over 30% in size; also: potency is read from the fitted curve at half-maximal effect
In short: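 In this quantitative HTS format, ERR cells receive compounds in DMSO and are incubated for 17.5 h at 37 C. Live-cell protease activity is then detected with CellTiter-Fluor.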

[2] = biological target: Luciferin 4-monooxygenase (Photinus pyralis) (UniProt P08659); assay: qHTS assay to identify small molecule inhibitors of firefly luciferase (AID 1224835); also: nearly all actives have a fitted effect of over 25% in size; also: potency is read from the fitted curve at half-maximal effect
In short: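 Inhibition of purified Photinus luciferase is measured by luminescence. Substrate levels (D-luciferin, ATP) sit at their KM values. Each compound is tested in a concentration series.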

[3] = qHTS assay to identify small molecule agonists of the constitutive androstane receptor (CAR) signaling pathway - cell viability counter screen (AID 1224836); also: nearly all actives have a fitted effect of over 45% in size
In short: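 HepG2 cells stably carrying hCAR and a CYP2B6-2.2kb reporter were plated 4 h, then given compounds at 15 concentrations plus PK11195 (final 0.75 uM). After 23 h at 37 C, viability was read by CellTiter-Fluor fluorescence.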

[4] = qHTS assay to identify small molecule antagonists of the constitutive androstane receptor (CAR) signaling pathway - cell viability counter screen (AID 1224837); also: nearly all actives have a fitted effect of over 45% in size
In short: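 In quantitative HTS format, compounds at 15 concentrations were applied to HepG2 cells double-transfected with hCAR and CYP2B6-2.2kb under 50 nM CITCO stimulation; live-cell protease activity was read after 23 hr via CellTiter-Fluor.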

[5] = biological target: Thyrotropin receptor (Homo sapiens) (UniProt P16473); assay: qHTS assay to identify small molecule agonists of the thyroid stimulating hormone receptor (TSHR) signaling pathway (AID 1224843; calls by dose curve; also: nearly all actives have a fitted effect of over 45% in size; also: potency is read from the fitted curve at half-maximal effect)
In short: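 Agonist activity read as cAMP rise via d2/cryptate HTRF competition, 1 h room-temperature detection, in HEK293 cells expressing TSHR. Fifteen-point titrations, each run in triplicate, with a 30 min room-temperature incubation beforehand.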

[6] = qHTS assay to identify small molecule agonists of the hypoxia (HIF-1) signaling pathway - cell viability counter screen (AID 1224844; calls by dose curve; also: nearly all actives have a fitted effect of over 50% in size; also: potency is read from the fitted curve at half-maximal effect)
In short: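 Same wells as the HIF-1 reporter screen; ME-180 cells carrying HRE-bla, 17 hr treatment at 37C; CellTiter-Glo luminescence read after 30 min at room temperature.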

[7] = qHTS assay to identify small molecule agonists of the hypoxia (HIF-1) signaling pathway (AID 1224846; active = well fitted activation curve with a large enough effect in the signal ratio in the repeat runs, not every such curve was filed as active; the % refers to the signal ratio)
In short: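 In ME-180 cells bearing an HRE-bla construct, 17 h treatment with DMSO-dissolved compounds at 37C was followed by CCF4-AM loading to quantify reporter induction.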

[8] = qHTS assay to identify small molecule agonists of H2AX - cell viability counter screen (AID 1224847; calls by dose curve; also: nearly all actives have a fitted effect of over 30% in size; also: potency is read from the fitted curve at half-maximal effect)
In short: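 Wild-type CHO-K1 cells (10% FBS medium) were plated overnight at 37C, exposed to compounds at 15 concentrations for 3 hr at 37C (0.76% DMSO final), and viability was read as CellTiter-Glo luminescence after 30 min at room temperature.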

[9] = qHTS RealTime-Glo MT Cell Viability Assay in HepG2 cells - 24 hour (AID 1224867); also: nearly all actives have a fitted effect of over 50% in size
In short: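 qHTS, HepG2, 600 cells/well, RealTime-Glo (NanoLuc + prosubstrate) added with cells; 5 h preincubation; DMSO compound addition; 37 C; luminescence at 0/8/16/24/32/40 h.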

[10] = qHTS RealTime-Glo MT Cell Viability Assay in HEK293 cells - 32 hour (AID 1224868); also: nearly all actives have a fitted effect of over 50% in size; also: potency is read from the fitted curve at half-maximal effect
In short: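 Assay medium contained NanoLuc luciferase plus cell-permeant prosubstrate, added with HEK293 cells at 600 cells/well. After 5 h at 37 C/5% CO2 compounds were added; plates stayed at 37 C for 40 h with serial luminescence reads.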

[11] = A CellTox Green Cytotoxicity Assay to monitor cytotoxicity in HEK293 cells - 0 hour (AID 1224869); also: nearly all actives have a fitted effect of over 50% in size
In short: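 Homogeneous no-lysis format: HEK293 cell suspension mixed with CellTox Green reagent, seeded, incubated 5 h at 37 C/5% CO2, then dosed by pintool with compound in DMSO.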

[12] = qHTS assay to identify small molecule antagonists of the estrogen related receptor signaling pathway with the pleiotropic PPARgamma coactivator (PGC) from Tox21 10K library - cell viability counter screen (AID 1224840; active = well fitted cell-killing curve with a large enough effect in the repeat runs, not every such curve was filed as active; also: nearly all actives have a fitted effect of over 40% in size)
In short: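 Viability counter screen, PGC/ERR cells: 17.5 h compound exposure at 37 C, CellTiter-Fluor fluorescence endpoint.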

[13] = qHTS assay to identify small molecule antagonists of the estrogen related receptor signaling pathway with the pleiotropic PPARgamma coactivator (PGC) from Tox21 10K library (AID 1224841; call rule not given here; also: potency is read from the fitted curve at half-maximal effect)
In short: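 In the PGC/ERR line, DMSO solutions of test chemicals are pin-delivered to 2,000 cells/well six hours after dispensing. Following eighteen hours' incubation, One-Glo reagent is added and luminescence recorded.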

[14] = qHTS assay to identify small molecule agonists of the estrogen related receptor signaling pathway with the pleiotropic PPARgamma coactivator (PGC) from Tox21 10K library (AID 1224842); also: nearly all actives have a fitted effect of over 15% in size
In short: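 Luminescence from One-Glo (30 min, room temperature) measured after PGC/ERR cells had 18 h at 37 C with pinned compound (23 nL in DMSO). Cells had been seeded at 2,000 per well and pre-incubated 6 h.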

[15] = qHTS assay to identify small molecule agonists of H2AX (AID 1224845; active = well fitted activation curve with a large enough effect in the signal ratio in the repeat runs, not every such curve was filed as active; the % refers to the signal ratio)
In short: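 Phospho-H2AX Ser139 measured by HTRF (ex 320 nm; em 665 and 620 nm) after 24 hr antibody incubation. Compounds, 15 concentrations, 0.76% DMSO, were applied to CHO-K1 cells for 3hr at 37C before lysis.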

[16] = qHTS assay to identify small molecule antagonists of the estrogen related receptor (ERR) signaling pathway from Tox21 library (AID 1224848); also: nearly all actives have a fitted effect of over 50% in size; also: potency is read from the fitted curve at half-maximal effect
In short: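 Luciferase luminescence (ONE-Glo, 30 min room temperature) was the read-out. Cells of the NTP-supplied ERR line, 2,000 per well, were given 6 h at 37 C before compound addition in DMSO and 18 h exposure at 37 C.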

[17] = biological target: Nuclear receptor subfamily 1 group I member 3 (Homo sapiens) (UniProt Q14994); assay: qHTS assay to identify small molecule antagonists of the constitutive androstane receptor (CAR) signaling pathway (AID 1224838); also: nearly all actives have a fitted effect of over 40% in size; also: potency is read from the fitted curve at half-maximal effect
In short: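 CITCO-stimulated (50 nM final) HepG2 cells stably transfected with hCAR and CYP2B6-2.2kb luciferase were exposed to compounds at 15 concentrations for 24 h at 37 C/5% CO2. A luciferase reagent was added and luminescence recorded after 30 min.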

[18] = biological target: Nuclear receptor subfamily 1 group I member 3 (Homo sapiens) (UniProt Q14994); assay: qHTS assay to identify small molecule agonists of the constitutive androstane receptor (CAR) signaling pathway (AID 1224839); also: nearly all actives have a fitted effect of over 15% in size; also: potency is read from the fitted curve at half-maximal effect;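 as to activation: HepG2 cells stably carrying human CAR and a CYP2B6 luciferase reporter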
In short: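 HepG2 cells stably expressing hCAR and a CYP2B6-2.2kb luciferase reporter were treated with compounds at 15 concentrations plus 0.75 uM PK11195 (final) for 24 h at 37 C; luminescence was read after ONE-Glo addition.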

[19] = qHTS assay to identify small molecule agonists of the estrogen related receptor (ERR) signaling pathway from Tox21 library (AID 1224849; calls by dose curve; also: nearly all actives have a fitted effect of over 15% in size); conditions: ERR reporter cell line, ONE-Glo luciferase, 18 h; at 92.4 µM (top of the series)
In short: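 Reporter cells (ERR, NTP source) treated with Tox21 10K compounds 18 h, 37 C. Readout: ONE-Glo luminescence, 30 min RT.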
% is scaled to controls: 0 for no effect and ±100 for the full control effect.

Sequence of Thyrotropin receptor (Homo sapiens) (P16473 whole entry, looked up): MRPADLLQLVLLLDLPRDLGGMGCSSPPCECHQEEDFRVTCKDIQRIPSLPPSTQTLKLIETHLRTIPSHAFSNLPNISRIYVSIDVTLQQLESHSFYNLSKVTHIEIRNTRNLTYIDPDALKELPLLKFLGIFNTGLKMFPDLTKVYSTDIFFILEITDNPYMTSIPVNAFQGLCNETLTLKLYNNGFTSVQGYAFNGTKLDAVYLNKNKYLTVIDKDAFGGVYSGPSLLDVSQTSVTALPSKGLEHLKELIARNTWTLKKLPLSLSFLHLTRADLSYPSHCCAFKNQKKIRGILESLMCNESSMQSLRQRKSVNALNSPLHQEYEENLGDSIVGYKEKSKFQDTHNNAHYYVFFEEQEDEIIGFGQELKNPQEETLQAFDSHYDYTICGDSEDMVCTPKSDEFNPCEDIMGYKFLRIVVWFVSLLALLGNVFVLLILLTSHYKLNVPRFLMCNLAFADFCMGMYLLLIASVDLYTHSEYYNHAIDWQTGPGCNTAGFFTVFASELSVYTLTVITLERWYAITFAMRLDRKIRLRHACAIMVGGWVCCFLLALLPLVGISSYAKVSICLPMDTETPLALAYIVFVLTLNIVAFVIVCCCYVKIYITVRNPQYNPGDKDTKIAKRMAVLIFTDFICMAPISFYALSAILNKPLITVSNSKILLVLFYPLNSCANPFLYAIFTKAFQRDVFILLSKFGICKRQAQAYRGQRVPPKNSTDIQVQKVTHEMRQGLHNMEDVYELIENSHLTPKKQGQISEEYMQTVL
Sequence of Luciferin 4-monooxygenase (Photinus pyralis) (P08659 whole entry, looked up): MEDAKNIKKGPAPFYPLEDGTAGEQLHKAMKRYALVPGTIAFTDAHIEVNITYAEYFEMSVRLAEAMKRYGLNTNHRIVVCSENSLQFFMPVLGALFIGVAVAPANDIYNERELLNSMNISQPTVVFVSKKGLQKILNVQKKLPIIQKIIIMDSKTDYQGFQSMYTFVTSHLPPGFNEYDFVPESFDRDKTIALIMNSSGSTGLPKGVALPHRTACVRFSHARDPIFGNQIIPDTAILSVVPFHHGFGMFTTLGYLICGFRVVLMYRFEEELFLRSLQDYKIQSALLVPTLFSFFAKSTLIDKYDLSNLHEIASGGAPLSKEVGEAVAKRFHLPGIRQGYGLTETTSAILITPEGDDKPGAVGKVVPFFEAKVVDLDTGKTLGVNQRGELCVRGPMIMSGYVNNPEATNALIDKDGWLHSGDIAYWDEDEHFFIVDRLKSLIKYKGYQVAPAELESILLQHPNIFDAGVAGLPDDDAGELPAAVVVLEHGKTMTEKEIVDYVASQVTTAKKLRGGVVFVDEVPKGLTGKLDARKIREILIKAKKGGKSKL
Sequence of Nuclear receptor subfamily 1 group I member 3 (Homo sapiens) (Q14994 whole entry, looked up): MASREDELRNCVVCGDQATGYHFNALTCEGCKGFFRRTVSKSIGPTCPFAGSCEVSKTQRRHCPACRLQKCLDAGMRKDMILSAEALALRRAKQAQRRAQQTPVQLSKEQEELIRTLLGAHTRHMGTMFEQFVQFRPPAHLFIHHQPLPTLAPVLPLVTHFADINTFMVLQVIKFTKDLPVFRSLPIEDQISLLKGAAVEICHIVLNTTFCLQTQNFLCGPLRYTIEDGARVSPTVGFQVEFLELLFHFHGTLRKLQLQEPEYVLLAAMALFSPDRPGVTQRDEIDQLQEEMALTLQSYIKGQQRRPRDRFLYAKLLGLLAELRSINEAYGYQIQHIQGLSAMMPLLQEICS

CC(C)NC(C)C
inactive: Potency [1] | Potency [2] | Potency [3] | Potency [4] | Potency [5] | Potency [6] | outcome [7] | Potency [8] | Potency [9] | Potency [10] | Potency [11]

ClC1C(Cl)C(Cl)C(Cl)C(Cl)C1Cl (stereo not given)
inactive and 48.6 µM (active): Potency [16]
inactive and 68.6 µM (active): Potency [13]
inactive: Potency [1] | Potency [2] | Potency [3] | Potency [4] | Potency [12] | Potency [14] | Potency [6] | Potency [15] | outcome [7] | Potency [9]

NC(=S)Nc1ccccc1
5.59 µM (active) and inactive: Potency [10]
inactive: Potency [2] | Potency [3] | Potency [4] | Potency [5] | Potency [6] | Potency [15] | outcome [7] | Potency [8] | Potency [9]
22 µM (active) and inactive: Potency [1]

COP(=O)(OC)OC
inactive: Potency [1] | Potency [2] | Potency [3] | Potency [4] | Potency [18] | Potency [12] | Potency [13] | Potency [14] | Potency [5] | Potency [6] | outcome [7] | Potency [8] | Potency [16] | activity change, positive = activation [19] -30.8% and 3.29% | Potency [9] | Potency [10] | Potency [11]
30.9 µM (active) and inactive: Potency [17]

CC(C)c1ccc(CO)cc1
inactive: Potency [1] | Potency [2] | Potency [3] | Potency [4] | Potency [12] | Potency [13] | Potency [14] | Potency [5] | Potency [6] | outcome [7] | Potency [8] | Potency [16] | activity change, positive = activation [19] 2.78% and -0.788% | Potency [9] | Potency [10] | Potency [11]

CCCCCCCCCCCOC(=O)c1ccccc1C(=O)OCCCCCCCCCCC
inactive: Potency [1] | Potency [2] | Potency [3] | Potency [4] | Potency [12] | Potency [5] | Potency [6] | Potency [15] | outcome [7] | Potency [8] | Potency [9] | Potency [10] | Potency [11]

CCCCN(CCCC)N=O
inactive: Potency [1] | Potency [2] | Potency [3] | Potency [4] | Potency [5] | Potency [6] | Potency [15] | outcome [7] | Potency [8] | Potency [9] | Potency [10]

CCCCCCCCC(=O)NCc1ccc(O)c(OC)c1
inactive: Potency [1] | Potency [2] | Potency [3] | Potency [4] | Potency [18] | Potency [12] | Potency [5] | Potency [6] | Potency [15] | Potency [8] | Potency [9] | Potency [10]

Cc1ccc(OP(=O)(Oc2ccc(C)cc2)Oc2ccc(C)cc2)cc1
active: Potency [5] 12.2 µM and 30.6 µM
inactive: Potency [1] | Potency [2] | Potency [3] | Potency [4] | Potency [13] | Potency [14] | Potency [6] | Potency [15] | outcome [7] | Potency [16] | activity change, positive = activation [19] -19.4% and -4.77% | Potency [9] | Potency [11]

Oc1c(Cl)c(Cl)c(Cl)c(Cl)c1Cl
inactive: Potency [1] | Potency [4] | Potency [17] | Potency [5] | Potency [6] | outcome [7] | Potency [9] | Potency [10] | Potency [11]
34.9 µM (active) and inactive: Potency [2]
active: Potency [18] 21.2 µM and 15.4 µM | Potency [8] 88 µM

Cc1cc(C)cc(C)c1
inactive: Potency [1] | Potency [2] | Potency [4] | Potency [12] | Potency [5] | Potency [6] | outcome [7] | Potency [8] | Potency [9] | Potency [10]

C1=Cc2cccc3cccc1c23
190 nM (active) and inactive: Potency [13]
inactive: Potency [1] | Potency [3] | Potency [4] | Potency [17] | Potency [14] | Potency [5] | Potency [6] | Potency [15] | outcome [7] | Potency [8] | Potency [16] | activity change, positive = activation [19] -16.5% and -13.1% | Potency [9] | Potency [10]

CCOc1cc(Oc2ccc(C(F)(F)F)cc2Cl)ccc1[N+](=O)[O-]
inactive: Potency [1] | Potency [2] | Potency [4] | Potency [17] | Potency [18] | Potency [14] | Potency [6] | Potency [15] | outcome [7] | Potency [8] | activity change, positive = activation [19] -29.7% and -19.5% | Potency [9] | Potency [11]
55.1 µM (active) and inactive: Potency [13]

Nc1ccc(-c2ccccc2)cc1
28.3 µM (active) and inactive: Potency [6]
inactive: Potency [4] | Potency [5] | Potency [15] | outcome [7] | Potency [8] | Potency [9]
8.87 µM (active) and inactive: Potency [1]
active: Potency [2] 57.9 µM and 63.3 µM | Potency [18] 30.6 µM

CCC(C)c1ccc(O)cc1 (stereo not given)
active: Potency [2] 71.6 µM
inactive: Potency [1] | Potency [4] | Potency [18] | Potency [12] | Potency [13] | Potency [14] | Potency [6] | Potency [15] | outcome [7] | Potency [16] | activity change, positive = activation [19] -5.15% and 5.69% | Potency [9] | Potency [10] | Potency [11]

CCC(=O)O[C@H]1CC[C@H]2[C@@H]3CCC4=CC(=O)CC[C@]4(C)[C@H]3CC[C@]12C
54.9 µM (active) and inactive: Potency [6]
inactive: Potency [1] | Potency [3] | Potency [4] | Potency [17] | Potency [18] | Potency [12] | Potency [5] | outcome [7] | Potency [9]
101 µM (active) and inactive: Potency [8]

Reference: PubChem BioAssay (Tox21)
